PubChem BioAssay AID953 (National Center for Advancing Translational Sciences (NCATS), 2007)
This is one part of the list. Records with an inconclusive call do not appear. The source made the active and inactive calls. Calls come from the whole dose curve; as a rule, active = well fitted curve in the direction sought with a large enough effect; inconclusive = small, poorly fitted or top-dose-only effect, or effect the other way, or another doubt; inactive = no such curve, though single readings can be large or run the other way.

Test: Confirmation Concentration-Response Assay for Agonists of the Thyroid Stimulating Hormone Receptor: Activators of Intracellular cAMP Concentrations in Parental HEK 293
From the text: NIH Chemical Genomics Center [NCGC] NIH Molecular Libraries Screening Centers Network [MLSCN] MLSCN Grant: 1 X01 MH080680-01 PI Name: Dr. Marvin Gershengorn NCGC Assay Overview: This cell based assay utilized a cyclic nucleotide gated ion channel (CNG) as a biosensor for cAMP induction. HEK 293 cells stably expressing the modified CNG were purchased from BD biosciences (http://www.atto.com/products/actone/features_benefits.shtml) . Stimulation of cAMP production causes the CNG to open and subsequent membrane depolarization to occur. A fluorescent membrane potential dye (BD biosciences) was utilized to detect cAMP stimulation in cells. The cells were maintained in DMEM medium (Invitrogen) containing 10 % FBS (Hyclone), 100 units/ml Penicillin, 100 ug/ml Streptomycin (Invitrogen), and 250 ug/ml Geneticin (Invitrogen) and 1 ug/ml Puromycin (Invitrogen) at 37C in 5% CO2. […]
NCGC Assay Protocol Summary: High Throughput Screening. […] 23 nl/well compound or control was then added to the assay plates, which were incubated for additional 30 min before reading a Envision fluorescence plate reader (Perkin Elmer) in bottom-read mode for fluorescence intensity (emission at 590 nm). Keywords: cAMP, CNG Ion Channel, quantitative high throughput screening, qHTS, HTS, probe identification, CNG, cAMP, cyclic nucleotide gated ion channel PubChem

C=CCN1C(=O)C2(C(C(=O)OCC)=C(N)Oc3c2c(=O)oc2ccccc32)c2ccccc21 (configuration not stated)
outcome: inactive

CCOC(=O)C1=C(C)OC(N)=C(C(=O)OC)C12C(=O)Nc1ccc(Br)cc12 (configuration not stated)
outcome: inactive
